E-sel TNF inh: blocks E-selectin expression induced by TNF alpha. HUVEC TNFa-induced E-selectin immunofluorescence, high content. inhibition, % at 2 µM. 120,000 tested, 0.71% active;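 active means inhibition above the batch mean plus 3 SD, and confirmed as a hit on visual image review, cut at about 43% in these data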;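 further: 0% = TNF-stimulated DMSO wells and 100% = unstimulated control wells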
CYP2C19 inh: inhibitors of human CYP2C19 | inhibition, % at 5 µM | P33261 | 96,000 tested, 21% active | AID 778 | CYP2C19 Supersomes, luciferin-H EGE luminescence, 30 min;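 active means CYP2C19 inhibition above a set limit at 5 µM in the primary screen, cut at about 50% in these data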;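 further: plate controls were negative control wells for no effect and 2.5 mM tranylcypromine positive control for full effect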
Target sequence (P33261 whole entry, looked up): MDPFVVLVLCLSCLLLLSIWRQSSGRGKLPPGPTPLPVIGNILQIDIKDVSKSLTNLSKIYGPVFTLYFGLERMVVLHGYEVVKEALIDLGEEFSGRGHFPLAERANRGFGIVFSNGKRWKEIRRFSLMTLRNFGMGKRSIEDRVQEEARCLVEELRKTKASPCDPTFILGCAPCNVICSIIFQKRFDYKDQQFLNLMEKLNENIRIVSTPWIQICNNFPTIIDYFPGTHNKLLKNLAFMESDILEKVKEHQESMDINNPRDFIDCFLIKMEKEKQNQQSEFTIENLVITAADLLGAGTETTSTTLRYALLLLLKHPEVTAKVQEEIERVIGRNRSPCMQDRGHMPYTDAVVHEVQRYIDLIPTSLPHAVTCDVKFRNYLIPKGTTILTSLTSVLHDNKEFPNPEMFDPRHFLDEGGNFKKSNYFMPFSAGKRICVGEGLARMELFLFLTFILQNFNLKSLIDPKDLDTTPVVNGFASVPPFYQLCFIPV
CYP2C9 inhib: inhibitors of human CYP2C9; P11712; inhibition, % at 5 µM; 96,000 tested, 20% active; CYP2C9 Supersomes, luciferin-H conversion, luminescence; AID 777;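 active means blocking of liver enzyme CYP2C9 beyond about 50% at 5 µM, limit read from the data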
CYP2C9 act: CYP2C9 (human) activation. 96,000 tested, 1.4% active. activation factor at 5 µM. recombinant CYP2C9, luciferin-H conversion, luminescence; stronger effect = higher value; factor 1 = untreated enzyme, 0 = blocked;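 active means activation factor of 2 or more for CYP2C9 at a 5 µM dose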;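 further: 0 = sulfaphenazole-blocked wells and 1 = vehicle-only wells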
F-actin modifier: modifiers of cytoskeleton assembly; 91,000 tested, 0.18% active; HUVEC TNFa F-actin phalloidin imaging, high content; inhibition, % at 2 µM;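 active means inhibition above the batch mean plus 3 SD and confirmed as a hit by visual image inspection, cut at about 30% in these data, passing the limit was not always enough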
CYP2C19 activ: activators of human cytochrome P450 2C19. P33261. recombinant CYP2C19, luciferin-H EGE luminescence; stronger effect = higher value; 0 = fully inhibited enzyme, 1 = untreated enzyme. activation factor at 5 µM. 96,000 tested, under 10 active;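 active means activation factor of at least 2 at 5 µM in the primary screen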;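 further: 0 = wells with 2.5 mM tranylcypromine and 1 = vehicle-only wells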
Active calls of the source: *. An excerpt weighted towards active compounds, which were near 22% of everything screened.

How did C1=C(c2ccccc2)Nc2nnnn2C1c1cccs1 (stereo not drawn) do in these assays?
E-sel TNF inh: -35.6; CYP2C19 inh: 28.9; CYP2C9 inhib: 27.6; CYP2C9 act: 0.7; CYP2C19 activ: 0.7

How did CCN(CC)S(=O)(=O)c1cccc(-c2nnc(SCC(=O)NC)n2CCc2ccccc2)c1 do in these assays?
E-sel TNF inh: -49.6; CYP2C19 inh: 44.6; CYP2C9 inhib: 38.1; CYP2C9 act: 0.6; CYP2C19 activ: 0.6

Results for CCn1cc(C(=O)N2CCc3ccccc32)c(=O)c2cc(S(=O)(=O)N3CCCCCC3)ccc21 ?
E-sel TNF inh: -55.9; CYP2C19 inh: 29.0; CYP2C9 inhib: 66.8*; CYP2C9 act: 0.3; F-actin modifier: -0.7; CYP2C19 activ: 0.7

What do the screens show for `Cc1ccc(S(=O)(=O)C2(C(=O)Nc3cccnc3)CC2)cc1`?
CYP2C19 inh: 56.3*; CYP2C9 inhib: 32.1; CYP2C9 act: 0.7; F-actin modifier: 13.4; CYP2C19 activ: 0.4

What do the screens show for `Cc1ccc(NC2=CC(=O)CCC2)cc1C`?
E-sel TNF inh: 11.1; CYP2C19 inh: 10.1; CYP2C9 inhib: 1.7; CYP2C9 act: 1; F-actin modifier: -26.9; CYP2C19 activ: 0.9

Results for C=CCn1c(SCC(=O)O)nc2sc(CC)cc2c1=O ?
E-sel TNF inh: -29.1

Results for CCCNC(=O)C1CN(S(=O)(=O)c2ccccc2)CCN1S(=O)(=O)c1ccccc1 (stereo not drawn) ?
E-sel TNF inh: -6.3; CYP2C19 inh: 8.4; CYP2C9 inhib: 0.6; CYP2C9 act: 1; F-actin modifier: 16.5; CYP2C19 activ: 0.9

What do the screens show for `N=C(N)SCc1nc2ccccc2c(=O)n1-c1ccccc1`?
E-sel TNF inh: 61.0*

Results for Cc1cccc(NC(=O)CSc2nnc(Cn3cnc4ccccc43)o2)c1 ?
E-sel TNF inh: 3.9; F-actin modifier: 6.8

Results for Cc1ccc(C(=O)NCc2ccc3c(c2)OCO3)cc1N1CCCC1=O ?
CYP2C19 inh: -4.4; CYP2C9 inhib: 8.4; CYP2C9 act: 0.9; F-actin modifier: -31.0; CYP2C19 activ: 1

How did CCOC(=O)C1=C(C)Nc2nc(SCc3cccnc3)nn2C1c1ccc(OC)cc1 (stereo not drawn) do in these assays?
CYP2C19 inh: 26.3; CYP2C9 inhib: 66.0*; CYP2C9 act: 0.3; F-actin modifier: 17.5; CYP2C19 activ: 0.7

Results for COc1ccc(N2C(=O)c3ccccc3NC23CCCCC3)cc1 ?
CYP2C19 inh: 48.6; CYP2C9 inhib: 63.5*; CYP2C9 act: 0.4; F-actin modifier: 5.6; CYP2C19 activ: 0.5

Results for Cc1ccc(C(=O)N(CC(=O)NC2CCCC2)Cc2cccs2)s1 ?
E-sel TNF inh: -1.4; CYP2C19 inh: 74.4*; CYP2C9 inhib: 88.0*; CYP2C9 act: 0.1; F-actin modifier: -2.1; CYP2C19 activ: 0.3

Results for CC1Cc2nc(SCC(=O)N3CCc4ccccc43)n(C)c(=O)c2S1 (stereo not drawn) ?
E-sel TNF inh: -37.9; CYP2C19 inh: 26.5; CYP2C9 inhib: 93.1*; CYP2C9 act: 0.1; CYP2C19 activ: 0.7

What do the screens show for `CC(C)c1ccc(N2C(=O)CSC23C(=O)N2CCCc4cccc3c42)cc1` (stereo not drawn)?
E-sel TNF inh: 11.2; CYP2C19 inh: -3.8; CYP2C9 inhib: 2.7; CYP2C9 act: 1; F-actin modifier: -4.8; CYP2C19 activ: 1

What do the screens show for `COc1cc(NC(=O)Cc2nn(C)c(=O)c3ccccc23)cc(OC)c1`?
E-sel TNF inh: 4.5; CYP2C19 inh: 34.7; CYP2C9 inhib: 86.1*; CYP2C9 act: 0.1; F-actin modifier: -9.6; CYP2C19 activ: 0.7

What do the screens show for `COc1ccc(N(CC(=O)NC(C)C)S(=O)(=O)c2ccc(NC(C)=O)cc2)cc1`?
CYP2C19 inh: 88.1*; CYP2C9 inhib: 93.4*; CYP2C9 act: 0.1; F-actin modifier: -3.3; CYP2C19 activ: 0.1

What do the screens show for `Cc1cccc(OCc2nnc(N)s2)c1`?
E-sel TNF inh: -28.8; CYP2C19 inh: 28.7; CYP2C9 inhib: -2.4; CYP2C9 act: 1; F-actin modifier: -10.8; CYP2C19 activ: 0.7

How did Cc1cc(S(=O)(=O)N2CCCC2)ccc1OCC(=O)NCc1ccco1 do in these assays?
E-sel TNF inh: -4.0; CYP2C19 inh: 40.2; CYP2C9 inhib: 50.0*; CYP2C9 act: 0.5; F-actin modifier: -16.2; CYP2C19 activ: 0.6

How did CCOc1ccccc1CNS(=O)(=O)c1ccc2c(c1)oc(=O)n2C do in these assays?
E-sel TNF inh: -8.5; CYP2C19 inh: 77.9*; CYP2C9 inhib: -129.4; CYP2C9 act: 2.3*; F-actin modifier: 2.4; CYP2C19 activ: 0.2

How did O=C(CCC1CCCC1)N1CCC(N2CCCCCC2)CC1 do in these assays?
E-sel TNF inh: 4.6
